Experimental data reported in ChEMBL document CHEMBL3988442, “University of Dundee, Small-Polar-MMV Screening Library” (2021).
For some of these results: Potency and affinity values are given separately.

Legend:
Design in all cases: scale not given: direction of the effect not stated beside the values
[1] = biological target: Protein translocase subunit SecA (Escherichia coli (strain K12)) (UniProt P10408); assay: Assay to Identify E. coli SecA ATPase Inhibitors; format: functional; conditions: 30 µM
Protein translocase subunit SecA (Escherichia coli (strain K12)), sequence (P10408 whole entry): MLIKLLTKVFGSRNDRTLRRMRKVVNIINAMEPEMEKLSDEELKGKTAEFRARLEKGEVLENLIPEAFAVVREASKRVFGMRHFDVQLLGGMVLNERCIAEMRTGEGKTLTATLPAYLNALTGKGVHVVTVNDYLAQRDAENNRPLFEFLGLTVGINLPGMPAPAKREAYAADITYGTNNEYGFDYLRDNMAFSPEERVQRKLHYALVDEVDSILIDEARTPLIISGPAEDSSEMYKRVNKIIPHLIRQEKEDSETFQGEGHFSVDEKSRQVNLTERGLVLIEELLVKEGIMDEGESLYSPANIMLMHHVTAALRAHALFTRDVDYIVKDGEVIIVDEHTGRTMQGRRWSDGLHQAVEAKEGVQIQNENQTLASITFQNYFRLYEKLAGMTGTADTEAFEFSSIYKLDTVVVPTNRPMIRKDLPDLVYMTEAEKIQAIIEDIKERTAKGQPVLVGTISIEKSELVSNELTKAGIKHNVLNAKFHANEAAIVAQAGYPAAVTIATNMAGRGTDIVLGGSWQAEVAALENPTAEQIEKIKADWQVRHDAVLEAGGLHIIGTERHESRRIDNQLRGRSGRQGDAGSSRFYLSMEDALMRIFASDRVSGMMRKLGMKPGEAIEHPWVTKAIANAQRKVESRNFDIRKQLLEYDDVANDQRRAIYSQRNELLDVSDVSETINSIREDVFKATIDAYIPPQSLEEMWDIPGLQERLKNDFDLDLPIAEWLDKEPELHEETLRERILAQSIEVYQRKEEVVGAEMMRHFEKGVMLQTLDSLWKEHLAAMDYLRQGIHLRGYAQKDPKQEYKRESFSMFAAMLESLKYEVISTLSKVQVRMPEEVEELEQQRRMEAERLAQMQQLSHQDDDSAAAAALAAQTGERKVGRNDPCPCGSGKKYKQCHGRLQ

[2] = biological target: T1, Ubiquitin-activating enzyme e1, putative (Leishmania donovani (strain BPK282A1)) (UniProt E9BSI1); assay: Leishmania donovani Ubiquitin Activating Enzyme (LdE1); format: functional; conditions: 30 µM
T1 sequence (whole entry): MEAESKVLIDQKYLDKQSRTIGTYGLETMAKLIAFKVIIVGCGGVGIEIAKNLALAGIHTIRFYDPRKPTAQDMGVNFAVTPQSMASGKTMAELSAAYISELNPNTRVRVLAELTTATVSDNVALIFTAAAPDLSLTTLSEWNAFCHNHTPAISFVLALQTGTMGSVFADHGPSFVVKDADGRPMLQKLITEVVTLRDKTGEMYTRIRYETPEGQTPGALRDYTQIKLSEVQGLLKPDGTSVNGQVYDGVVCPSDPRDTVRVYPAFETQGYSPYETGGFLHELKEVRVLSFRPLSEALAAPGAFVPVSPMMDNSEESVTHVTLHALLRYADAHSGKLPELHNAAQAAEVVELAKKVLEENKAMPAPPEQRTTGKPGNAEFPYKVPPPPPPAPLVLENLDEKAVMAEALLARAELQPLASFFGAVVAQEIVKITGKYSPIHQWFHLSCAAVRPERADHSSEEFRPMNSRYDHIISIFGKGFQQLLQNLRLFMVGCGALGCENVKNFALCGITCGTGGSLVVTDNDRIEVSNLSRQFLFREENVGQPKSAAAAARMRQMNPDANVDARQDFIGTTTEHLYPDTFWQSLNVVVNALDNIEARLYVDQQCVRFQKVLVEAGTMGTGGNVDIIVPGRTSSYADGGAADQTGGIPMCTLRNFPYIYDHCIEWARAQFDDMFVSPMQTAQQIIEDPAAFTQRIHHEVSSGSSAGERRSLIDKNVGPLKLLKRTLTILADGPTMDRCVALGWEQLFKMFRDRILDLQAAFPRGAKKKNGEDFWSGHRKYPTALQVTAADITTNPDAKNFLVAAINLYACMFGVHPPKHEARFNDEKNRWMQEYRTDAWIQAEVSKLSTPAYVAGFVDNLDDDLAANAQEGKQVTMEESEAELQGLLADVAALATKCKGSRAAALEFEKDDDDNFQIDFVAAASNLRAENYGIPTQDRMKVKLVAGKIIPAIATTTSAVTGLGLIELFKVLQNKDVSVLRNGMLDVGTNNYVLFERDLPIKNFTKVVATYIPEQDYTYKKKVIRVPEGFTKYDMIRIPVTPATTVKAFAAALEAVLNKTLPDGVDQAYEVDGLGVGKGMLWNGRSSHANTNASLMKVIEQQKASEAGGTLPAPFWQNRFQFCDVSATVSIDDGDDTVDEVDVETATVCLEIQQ

[3] = biological target: AMP-activated protein kinase, AMPK (Homo sapiens) (UniProt P54646+O43741+P54619+Q9UGJ0+Q9Y478+Q13131+Q9UGI9); assay: AMP-dependent Kinase enzyme assay. An in vitro enzyme assay that detects ADP turnover that is directly proportional to AMPK activity. This uses naive AMPK that is activated during the assay with MK-8722; format: functional; conditions: 30 µM
[4] = biological target: Sialic acid-binding Ig-like lectin 9 (Homo sapiens) (UniProt Q9Y336); assay: Hs-Siglec9 ALPHAscreen SOP 20170721; conditions: 10 µM
Sialic acid-binding Ig-like lectin 9 (Homo sapiens), sequence (Q9Y336 whole entry): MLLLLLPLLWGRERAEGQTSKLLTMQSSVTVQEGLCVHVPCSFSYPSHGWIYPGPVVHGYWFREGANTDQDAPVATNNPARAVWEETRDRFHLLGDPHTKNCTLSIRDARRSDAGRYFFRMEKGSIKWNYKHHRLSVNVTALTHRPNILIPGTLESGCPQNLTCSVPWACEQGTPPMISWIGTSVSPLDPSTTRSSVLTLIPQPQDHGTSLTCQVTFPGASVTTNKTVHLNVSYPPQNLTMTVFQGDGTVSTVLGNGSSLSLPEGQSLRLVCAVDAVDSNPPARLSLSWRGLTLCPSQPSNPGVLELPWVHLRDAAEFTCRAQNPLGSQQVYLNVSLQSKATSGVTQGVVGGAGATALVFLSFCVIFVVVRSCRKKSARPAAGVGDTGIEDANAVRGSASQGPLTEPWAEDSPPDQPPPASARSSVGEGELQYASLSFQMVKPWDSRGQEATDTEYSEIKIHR

Trypanosoma cruzi = assay: Trypanosoma cruzi phosphomannomutase and mannose-1-phosphate guanylyltransferase assay; format: functional; conditions: 10 µM
[5] = biological target: T2, Arginase-2, mitochondrial (Homo sapiens) (UniProt P78540); assay: in vitro enzyme assay to detect the production of urea directly proportional to the activity of Arginase II; format: functional; conditions: 33.3 µM; further: in the data most compounds retested in dose-response had high values
T2 sequence (whole entry): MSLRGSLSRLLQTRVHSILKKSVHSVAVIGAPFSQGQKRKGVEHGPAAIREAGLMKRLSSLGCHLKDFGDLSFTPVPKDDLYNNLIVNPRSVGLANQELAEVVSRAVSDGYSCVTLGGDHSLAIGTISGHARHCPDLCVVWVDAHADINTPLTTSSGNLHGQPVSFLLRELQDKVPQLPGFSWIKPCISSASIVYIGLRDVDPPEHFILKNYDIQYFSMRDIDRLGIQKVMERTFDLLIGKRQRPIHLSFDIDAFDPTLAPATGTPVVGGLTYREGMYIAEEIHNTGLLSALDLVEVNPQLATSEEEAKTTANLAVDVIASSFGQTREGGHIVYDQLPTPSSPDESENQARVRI

[6] = biological target: T3, Proteasome subunit beta (Trypanosoma cruzi) (UniProt O96673); assay: Trypanosoma cruzi proteasome chymotrypsin-like activity (TcProtChymo) assay.; further: in the data most compounds retested in dose-response had high values; format: functional; conditions: 9.37 µM
T3 sequence (whole entry): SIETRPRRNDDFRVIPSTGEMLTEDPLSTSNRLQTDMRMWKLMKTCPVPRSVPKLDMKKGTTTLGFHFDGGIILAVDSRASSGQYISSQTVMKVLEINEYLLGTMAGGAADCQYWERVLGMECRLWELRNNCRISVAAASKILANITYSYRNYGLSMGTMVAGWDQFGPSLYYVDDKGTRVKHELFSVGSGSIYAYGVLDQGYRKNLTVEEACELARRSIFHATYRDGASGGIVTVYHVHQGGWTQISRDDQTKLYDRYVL

Homo sapiens = species: Homo sapiens; assay: To identify inhibition of the IFN signalling (Jak-Stat) pathway via expression of an eGFP reporter gene under the control of an IFN-stimulated response element (ISRE) containing MxA promoter.; format: functional; conditions: 30 µM
[7] = biological target: T4, Tyrosyl-tRNA synthetase, putative (Trypanosoma cruzi (strain CL Brener)) (UniProt Q4DSP6); assay: Trypanosoma cruzi tyrosyl tRNA synthetase (TcYRS) _High Tyrosine SOP; format: functional; conditions: 30 µM; further: in the data most compounds retested in dose-response had high values
T4 sequence (whole entry): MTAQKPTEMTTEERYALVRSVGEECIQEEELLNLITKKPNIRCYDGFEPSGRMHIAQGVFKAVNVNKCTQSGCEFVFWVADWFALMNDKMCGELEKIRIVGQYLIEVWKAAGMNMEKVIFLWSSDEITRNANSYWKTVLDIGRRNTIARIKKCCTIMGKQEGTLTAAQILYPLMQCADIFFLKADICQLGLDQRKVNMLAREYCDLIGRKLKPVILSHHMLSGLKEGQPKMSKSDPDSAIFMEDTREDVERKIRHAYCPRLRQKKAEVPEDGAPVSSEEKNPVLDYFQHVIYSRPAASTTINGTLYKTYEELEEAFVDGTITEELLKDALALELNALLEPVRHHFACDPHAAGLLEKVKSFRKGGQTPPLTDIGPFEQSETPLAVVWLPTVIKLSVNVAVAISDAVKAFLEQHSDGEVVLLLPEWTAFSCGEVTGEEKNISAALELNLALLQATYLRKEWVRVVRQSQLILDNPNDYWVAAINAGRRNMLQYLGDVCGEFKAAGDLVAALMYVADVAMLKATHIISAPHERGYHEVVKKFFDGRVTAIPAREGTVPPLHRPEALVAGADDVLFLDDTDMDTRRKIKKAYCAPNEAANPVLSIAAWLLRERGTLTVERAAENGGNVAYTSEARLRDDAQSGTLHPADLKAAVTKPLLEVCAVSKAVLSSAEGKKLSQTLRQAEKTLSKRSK

[8] = biological target: T4, Tyrosyl-tRNA synthetase, putative (Trypanosoma cruzi (strain CL Brener)); assay: Trypanosoma cruzi tyrosyl tRNA synthetase (TcYRS) SOP; format: functional; conditions: 30 µM
[9] = biological target: Chromo domain-containing protein 1 (Saccharomyces cerevisiae (strain ATCC 204508 / S288c) (Baker's yeast)) (UniProt P32657); assay: ScCHD-1 Enzyme Inhibition Assay; format: functional; conditions: 30 µM; further: in the data most compounds retested in dose-response had high values
Chromo domain-containing protein 1 (Saccharomyces cerevisiae (strain ATCC 204508 / S288c) (Baker's yeast)), sequence (P32657 whole entry, the tested form may be a part): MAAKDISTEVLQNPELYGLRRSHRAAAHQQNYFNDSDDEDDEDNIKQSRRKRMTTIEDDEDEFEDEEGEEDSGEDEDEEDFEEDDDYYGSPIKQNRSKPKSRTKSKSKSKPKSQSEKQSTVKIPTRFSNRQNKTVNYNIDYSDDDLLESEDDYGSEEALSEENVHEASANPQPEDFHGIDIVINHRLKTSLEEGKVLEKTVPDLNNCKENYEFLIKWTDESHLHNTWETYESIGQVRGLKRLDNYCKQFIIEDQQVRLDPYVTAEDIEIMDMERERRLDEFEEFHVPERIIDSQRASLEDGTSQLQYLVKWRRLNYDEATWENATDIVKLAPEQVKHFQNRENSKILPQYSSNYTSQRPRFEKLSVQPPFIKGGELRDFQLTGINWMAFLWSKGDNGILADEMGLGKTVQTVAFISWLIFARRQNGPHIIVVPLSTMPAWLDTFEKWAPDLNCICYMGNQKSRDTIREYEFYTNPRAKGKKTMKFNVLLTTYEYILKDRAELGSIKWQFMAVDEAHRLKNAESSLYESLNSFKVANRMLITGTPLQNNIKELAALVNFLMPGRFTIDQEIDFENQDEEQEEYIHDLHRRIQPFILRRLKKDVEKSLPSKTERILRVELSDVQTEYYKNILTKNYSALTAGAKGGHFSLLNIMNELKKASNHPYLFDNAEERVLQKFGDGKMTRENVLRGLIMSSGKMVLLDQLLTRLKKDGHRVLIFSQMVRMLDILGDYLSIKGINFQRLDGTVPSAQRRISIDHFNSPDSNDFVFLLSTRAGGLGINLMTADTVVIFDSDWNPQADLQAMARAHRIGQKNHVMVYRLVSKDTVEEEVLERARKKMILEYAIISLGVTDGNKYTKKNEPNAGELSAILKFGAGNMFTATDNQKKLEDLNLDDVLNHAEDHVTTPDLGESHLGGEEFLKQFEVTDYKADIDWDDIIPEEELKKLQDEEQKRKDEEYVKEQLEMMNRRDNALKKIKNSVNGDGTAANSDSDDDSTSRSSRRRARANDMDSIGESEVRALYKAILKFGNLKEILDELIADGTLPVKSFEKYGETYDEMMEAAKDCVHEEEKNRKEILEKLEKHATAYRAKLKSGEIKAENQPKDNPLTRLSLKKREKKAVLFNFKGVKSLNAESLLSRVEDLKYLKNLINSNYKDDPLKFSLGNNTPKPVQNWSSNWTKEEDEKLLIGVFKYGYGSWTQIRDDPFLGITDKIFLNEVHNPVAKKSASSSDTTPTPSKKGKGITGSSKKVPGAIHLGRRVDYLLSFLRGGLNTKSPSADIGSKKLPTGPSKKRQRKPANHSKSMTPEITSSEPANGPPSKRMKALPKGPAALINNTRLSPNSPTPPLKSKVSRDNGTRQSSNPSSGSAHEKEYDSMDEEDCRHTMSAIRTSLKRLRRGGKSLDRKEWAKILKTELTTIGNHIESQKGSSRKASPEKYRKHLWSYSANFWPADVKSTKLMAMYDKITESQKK

Row | Compound | Percent Effect [1] [%] | Percent Effect [2] [%] | Percent Effect [3] [%] | Percent Effect [4] [%] | Percent Effect (Trypanosoma cruzi) [%] | Percent Effect [5] [%] | Percent Effect [6] [%] | Percent Effect (Homo sapiens) [%] | Percent Effect [7] [%] | Percent Effect [8] [%] | Percent Effect [9] [%]
1 | COc1ccc(CS(=O)(=O)CC(=O)NCc2ccccc2F)cc1F | -3.22 | 7.89 | 5.57 | -2.07 | -2.63 | 8.28 | 17.2 | -0.495 | 4.25 | 5.2 | -2.98
2 | O=C(NCc1ccccn1)[C@@H]1COC[C@H]2CN(C3CCOCC3)C[C@H]21 | 4.15 | 8.11 | 9.79 | -14 | -7.33 | 4.78 | 12.7 | 11.2 | 5.41 | 10.3 | -2.43
3 | Nc1cc2c(nn1)CCN(C(=O)c1cccc3c1OCCO3)C2 | 0.377 | 2.6 | -2.26 | 6.77 | 8.24 | 0.356 | 4.05 | 10.7 | 5.83 | 12.2 | -10.5
4 | Cc1noc(CN2CCC(c3ccnn3CCO)CC2)n1 | -3.55 | 12.7 | -1.18 | -2.56 | 8.59 | -0.76 | 8.76 | 4.82 | 6.4 | 16.5 | -6.79
5 | Cc1nnc2n1CCN(Cc1csc(CC(=O)N(C)C)n1)C2 | -4.68 | 10.8 | -6.55 | 9.69 | -1.21 | -2.03 | 3.77 | 9.18 | 5.94 | 13.4 | 0.846
6 | Cc1cccc(C(=O)N2C[C@@H]3OCCN(c4ncccn4)[C@@H]3C2)n1 | -4.13 | 5.33 | -3.52 | 4.37 | -2.7 | -8.78 | 7.35 | -6.79 | 5.21 | 0 | 0.315
7 | CCc1csc(C2CCCN(C(=O)c3ccc(OC)nn3)C2)n1 (stereo not given) | -6.61 | 7.79 | -35.3 | 12.8 | 0.187 | -0.356 | 4.73 | 14.5 | 7.77 | 14.6 | -7.71
8 | O=C1CO[C@@H]2CN(S(=O)(=O)c3ccccc3)C[C@H]2N1CC1CC1 | -1.03 | 8 | 4.02 | 2.54 | -3.28 | -44.3 | 7.86 | -3.38 | -8.33 | -20 | -6.74
9 | O=C(COc1ccc2c(c1)CCC2)N1CCOCC1c1ncon1 (stereo not given) | -2.91 | 2.7 | -3.96 | -4.39 | -4.62 | 1.2 | -1.62 | 13.6 | 4.43 | 6.17 | -2.72
10 | O=C(NCC(O)c1ccccc1Cl)c1cccc(-n2cnnn2)c1 (stereo not given) | -1.49 | 11 | -3.34 | 14.3 | 1.18 | 1.36 | 14.2 | 24.8 | 3.23 | 7.5 | 98.6
11 | COc1ccccc1N1CCC(CNCc2cccc(O)c2)C1 (stereo not given) | -2.9 | -5.41 | 15.1 | 11 | 1.6 | -4.81 | 4.14 | 20.2 | 0.493 | 6.17 | -6.34
12 | CC(C(=O)N1CCCN(Cc2ccc(C#N)cc2)CC1)n1ccnc1 (stereo not given) | -3.9 | 15.8 | -24.4 | -5.95 | -6.01 | 1.15 | 17.2 | 29.1 | 4.41 | 12.2 | -7.57
13 | Cc1ccc(CNC(=O)CN2CCN(CC(O)C3CC3)CC2)cc1 (stereo not given) | -0.763 | 18.2 | -0.209 | -0.425 | 1.87 | 1.94 | 11.3 | 15.5 | 9.52 | 16.7 | 89.9
14 | CC(C)=CCN1CCOC(Cn2nc(C)cc2C)C1 (stereo not given) | 2.83 | 18.4 | 3.22 | -4.58 | -8.27 | -1.92 | 16.7 | 8.7 | 3.43 | 17.1 | -11.3
15 | CC(=O)N1CCCCC1c1nc(N)ncc1-c1ccccc1 (stereo not given) | -3.36 | 13.3 | 9.28 | -4.89 | 5.32 | 19.8 | 6.78 | 8.42 | 6.38 | 14.1 | -3.68
16 | COC(=O)c1sccc1S(=O)(=O)NCC1(O)CCOc2ccccc21 (stereo not given) | -3.54 | 0 | 5.9 | -3.21 | -3.72 | 1.82 | 1.77 | 4.11 | 0 | 7.5 | -4.1
17 | Cc1noc([C@H]2C[C@@H]3CCN(C(=O)C4CCOCC4)C[C@H]3O2)n1 | -3.88 | 0 | 7.28 | 1.95 | -3.81 | 8.6 | 17 | -2.45 | 1.08 | 5.13 | 3.17
18 | Cc1cc(-c2cnc(N3CCCC(C)C3)nc2-c2cccnc2C)on1 (stereo not given) | -7.33 | 1.35 | 6.26 | -5.16 | -5.93 | -5.34 | 8.74 | 59.4 | -8.6 | -3.9 | -22.2
19 | Cc1cnc(NC(=O)c2ccc(-n3ncc(C#N)c3N)cc2)s1 | -5.51 | 7.59 | 14.4 | 4.78 | -6.33 | -4.18 | 5.49 | 29 | 11.3 | 24.1 | -2.52
20 | O=C(Nc1cnccn1)[C@H]1COC[C@H]2CN(C3CCCC3)C[C@H]21 | -0.257 | 2.7 | -0.6 | 0.701 | 4.88 | 2.92 | -0.0845 | -10.3 | 3.96 | -1.22 | -1.78
